This is a sample that favours compounds with a hit; in the whole collection about 5.7% have one here.
FAS TE block: FAS thioesterase domain inhibitors, primary screen, biochemical, fluorescence intensity, uHTS | recombinant FAS-TE, OMFH fluorogenic substrate, fluorescence endpoint | inhibition, % at 15 µM | 360,000 compounds, 0.67% hits;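 active = compounds whose normalised, plate-corrected inhibition of enzyme fluorescence in the single-dose primary screen is 50% or more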
GRIN3A LBD mod: binders of NR3A ligand-binding domain, primary screen, biophysical, differential scanning fluorimetry, uHTS. Glutamate receptor ionotropic, NMDA 3A (GRIN3A) ligand-binding domain. NR3A LBD differential scanning fluorimetry, Tm shift; 0% = protein alone, 100% = glycine-bound protein. Tm shift relative to glycine control, % at 25 µM. 340,000 compounds, 2.5% hits;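 active = melting temperature shift of at least 10% of the positive control shift, at one fixed dose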
Myeloid diff MLP: induction of myeloid progenitor differentiation, primary screen, cell-based, flow cytometry, MLPCN library; ER-HoxA9 myeloid progenitors, lysozyme-GFP differentiation; 360,000 compounds, 1% hits; calls only at 10 µM; AID 624256, 2012;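 active = normalized GFP-positive differentiation at or above the plate's own cutoff, the solvent-only control mean plus 3 SD; inconclusive = no clear call, values can overlap the other calls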;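 note: cells exposed to compound for four days before flow analysis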
rCAG RNA binder: binders of r(CAG) RNA repeats, primary screen, biochemical, fluorescence; r(CAG) RNA repeat, TO-PRO-1 dye displacement fluorescence; inhibition, % at 3 µM; 370,000 compounds, 1.3% hits; AID 651821, 2012;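 active = inhibition above the plate cutoff, the mean of all test compounds on that plate plus 3 SD, cut at about 35% in these data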;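 note: higher means more dye released from RNA so lower well fluorescence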
MPTP block: mitochondrial permeability transition pore inhibitors, primary screen, biochemical, isolated mouse mitochondria, absorbance; Ca2+ swelling absorbance, 30 min; inhibition, % at 10 µM; 360,000 compounds, 1.4% hits; AID 602449, 2012;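 active = inhibition of 50% or more, scaled per plate between neutral and stimulator controls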
Myeloid diff CP1: inducers of myeloid progenitor differentiation, confirmation, cell-based, GFP/Mac1 flow cytometry, cherry pick 01 | shares compounds with Myeloid diff MLP | ER-HoxA9 myeloid progenitors, GFP/Mac1 double-positive flow | calls only | 2,300 compounds, 2% hits | AID 651706, 2012;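 active = share of green or green-and-red cells above 9 and 9% in run 1 or 4 and 3% in run 2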
GFP autofluor: flagged as fluorescent in myeloid differentiation counter-screen | shares compounds with Myeloid diff MLP | ER-HoxA9 myeloid progenitors, no estrogen, GFP autofluorescence flow cytometry; vehicle wells 0%, positive control 100% | fluorescence response, % (test concentration not listed) | 2,300 compounds, 7.4% hits | AID 651707;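 active = over 5% cells positive for green fluorescent reporter, or over 2% positive for both it and APC stain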
Hits are given with their value; i = inactive; ? = inconclusive; nt = no result shown; + = active, no number.

SMILES	FAS TE block	GRIN3A LBD mod	Myeloid diff MLP	rCAG RNA binder	MPTP block	Myeloid diff CP1	GFP autofluor
NS(=O)(=O)c1ccc(NC(=O)CCc2ccccc2)cc1	i	i	i	i	i	i	i
CCCOn1nnnc1-c1ccccc1	i	i	i	i	i	i	i
COc1cc(NC(=O)c2ccc(-c3ccc(F)c(F)c3)c3ccoc23)cc(OC)c1OC	i	nt	i	i	i	nt	nt
O=c1c2c(nc3nc(CCc4ccccc4)[nH]n13)CCC2	i	i	+	i	i	i	i
O=C(CSc1ccc(-c2cccnc2)nn1)Nc1ccc(Br)cc1	i	i	i	i	i	i	i
COc1cccc(NC(=S)N2CCN(C(c3ccccc3)c3ccccc3)CC2)c1	i	i	i	i	i	i	i
Cc1nn(-c2ccccc2)c2sc(C(=O)NNC(=O)COc3ccccc3)cc12	i	i	+	i	i	i	i
CCN1CCc2c(sc(NC(=O)c3ccc(S(=O)(=O)N4CCCC4)cc3)c2C(=O)NC)C1	i	i	i	i	i	nt	nt
Cc1cccc(OCCC(=O)Nc2ccc(C)c(S(=O)(=O)N3CCCCC3)c2)c1	i	i	i	i	i	nt	nt
Cc1nn(-c2ccccc2)c(N2CCCC2)c1/C=N/NC(=S)Nc1ccccc1F	i	i	+	i	i	+	i
COC(=O)C1=C(C)N(Cc2ccc(C(F)(F)F)cc2)C(=NCc2ccccc2)NC1c1ccc(C(F)(F)F)cc1 (centres undefined)	nt	nt	nt	i	nt	nt	nt
O=C(c1ccncc1)N1CC[C@H]2[C@H](CCCN2Cc2ccccc2)C1	nt	nt	nt	i	nt	nt	nt
CCCCOCC1CN(CCCC)S(=O)(=O)c2c(NCc3cc(OC)c(OC)c(OC)c3)cccc2O1 (centres undefined)	nt	nt	nt	i	nt	nt	nt
COc1ccc(NC(=O)[C@@H]2CC=C[C@@H]3CCN(Cc4ccc(Cl)c(Cl)c4)C(=O)[C@@H]32)cc1	i	i	i	i	i	nt	nt
CNC(=S)N/N=C/c1c(C)nn(-c2ccc(F)cc2)c1Cl	i	i	i	i	i	nt	nt
O=C1COc2ccc(S(=O)(=O)N3CCN(c4cccc(Cl)c4)CC3)cc2N1	i	i	i	i	i	nt	nt
O=C(Nc1cccc(F)c1)Nc1ccc(Cl)cn1	i	i	i	i	i	nt	nt
O=C(/C=C/c1ccco1)Nc1cccc(S(=O)(=O)N2CCOCC2)c1	i	i	i	i	i	nt	nt
CCOC(=O)[C@H]1[C@H]2COc3cc(OC)ccc3[C@@H]2N2C(=O)CN(CCc3c[nH]c4ccccc34)C(=O)[C@@]12C	i	i	i	i	i	i	i
COc1ccccc1OCCCOc1ccc(/C=C2\SC(=O)NC2=O)cc1OC	i	i	i	i	i	nt	nt
Cc1ccccc1NC(=S)Nc1ccccn1	i	i	i	i	i	i	i
CN1CCN(Cc2nc(Cc3ccccc3)no2)CC1c1ccccc1 (centres undefined)	i	i	i	i	i	i	i
OCCn1c(-c2ccc(F)cc2)csc1=Nc1ccccc1	i	i	i	i	i	nt	nt
Cc1onc(-c2c(Cl)cccc2Cl)c1NC(=O)NNc1ccccc1	i	i	+	i	i	i	i
CCC[C@H]1CN(c2ccc(Br)cc2)C(=O)[C@@H]1CC(=O)Nc1ccccc1	i	nt	i	i	i	nt	nt
SMILES	FAS TE block	GRIN3A LBD mod	Myeloid diff MLP	rCAG RNA binder	MPTP block	Myeloid diff CP1	GFP autofluor
CCCOc1ccc2[nH]cc(C(=O)O)c(=O)c2c1	i	i	i	i	i	i	i
O=C(NC1CCC1)c1ccc(C#Cc2cccc(F)c2)nc1	nt	nt	nt	i	nt	nt	nt
c1ccc(COCCCn2cc(-c3ccccc3)nn2)cc1	i	i	+	i	i	i	i
CCN(CC)C(=O)C1=C(C)N(Cc2ccc(C(C)(C)C)cc2)C(=O)C(CC(=O)NCCCN(C)C)C1 (centres undefined)	i	nt	i	i	i	i	i
O=C(CCc1nc2ccccc2[nH]c1=O)OCC(=O)N1CCc2ccccc21	i	i	i	i	i	i	i
Cc1ccc(F)c(NC=C2C(=O)OC(C)(C)OC2=O)c1	i	i	i	i	i	i	i
CC1CCCN(C(=O)c2ccc3c(c2NCCO)C(=O)c2ccccc2C3=O)C1 (centres undefined)	i	i	i	i	i	nt	nt
O=C(NN1C(=O)c2ccccc2NC1c1ccco1)c1ccccc1 (centres undefined)	i	i	+	i	i	i	i
O=C(/C=C/[C@H]1O[C@@H](n2ccc(=O)[nH]c2=O)[C@H](O)[C@@H]1O)NCc1cccc2ccccc12	i	nt	+	i	i	i	i
C=CCN1[C@H](C)COc2cc(F)ccc2S1(=O)=O	nt	nt	nt	i	nt	nt	nt
CCn1c2ccccc2c2cc(NC(=O)COC(=O)c3ccc(F)cc3Cl)ccc21	nt	nt	nt	i	nt	nt	nt
Cn1c(COc2ccccc2)nnc1SCC(=O)Nc1ccccc1-c1ccccc1	nt	nt	nt	i	nt	nt	nt
CCC(C)N(C(=O)c1csnn1)C(C(=O)NC1CCCC1)c1ccccc1F (centres undefined)	i	i	i	i	i	nt	nt
COCCCNCCCCOc1ccccc1-c1ccccc1	i	i	i	i	i	i	i
COc1ccc2ccccc2c1CN1CCN(c2ncc(Cc3ccccc3)cn2)CC1	nt	nt	nt	i	nt	nt	nt
C=CC[n+]1cccc(-c2cc3ccc(C)cc3[nH]2)c1	i	i	i	i	i	i	i
O=C(Nc1ccccc1C(=O)O)c1ccc(Cl)c(S(=O)(=O)N2CCOCC2)c1	i	i	i	i	i	nt	nt
CC(=O)c1ccc(N2Cc3ccccc3/C2=N\C(=O)Nc2ccc(Cl)cc2)cc1	i	i	i	i	i	i	i
Cc1cccc(NC(=O)CSc2nc(=O)n(CCCN3CCOCC3)c3c2CCCC3)c1	i	i	+	i	i	i	i
Cc1cc(Cl)ccc1NC(=S)N1CCN(Cc2ccc3c(c2)OCO3)CC1	i	i	+	i	i	i	i
Cc1ccc(OCCn2c(C)nc3ccccc32)cc1	i	i	i	i	i	i	i
CS(=O)(=O)N(CC(=O)Nc1ccc(S(=O)(=O)N2CCCC2)cc1)c1ccccc1F	i	i	i	i	i	nt	nt
COc1cccc2c1[C@H](/C=C/c1ccccc1)[C@@H]([C@H](O)COC(C)=O)OC2	nt	nt	nt	i	nt	nt	nt
